{"source": "PubChem BioAssay", "note": "The source made the active and inactive calls.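 How the source made its calls: active means inhibition above the hit cutoff set in the earlier primary screen (cut at about 27% in these data); inactive means the rest.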", "data": [{"target": "Protein phosphatase methylesterase 1 (Homo sapiens) (UniProt Q9Y570)", "sequence (Q9Y570 whole entry, looked up)": "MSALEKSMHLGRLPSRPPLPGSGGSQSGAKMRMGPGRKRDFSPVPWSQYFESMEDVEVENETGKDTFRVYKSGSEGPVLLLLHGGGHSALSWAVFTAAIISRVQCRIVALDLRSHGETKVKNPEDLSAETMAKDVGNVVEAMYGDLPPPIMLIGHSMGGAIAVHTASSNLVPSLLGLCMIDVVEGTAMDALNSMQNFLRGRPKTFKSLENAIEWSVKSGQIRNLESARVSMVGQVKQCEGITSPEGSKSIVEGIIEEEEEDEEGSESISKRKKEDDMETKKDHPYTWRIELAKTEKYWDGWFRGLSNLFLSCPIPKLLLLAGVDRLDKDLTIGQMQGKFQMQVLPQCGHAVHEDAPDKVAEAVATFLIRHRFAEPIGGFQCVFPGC", "assay": "PME-1 inhibitor activity retest, confirmation, biochemical, fluorescence polarization, FP-Rh probe, triplicate (AID 2171);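 further: 0% = enzyme with DMSO and 100% = wells lacking PME-1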", "conditions": "recombinant PME-1, FP-Rh probe fluorescence polarization; at 5.9 µM; hits give high values", "values": [{"smiles": "COc1ccc(-c2csc(NC(=O)Nc3ccccc3)n2)cc1", "inhibition": "25.6% (inactive)"}, {"smiles": "CCOc1cccc(CNc2ccc(O)cc2)c1OCc1ccccc1Cl", "inhibition": "6.79% (inactive)"}, {"smiles": "CCOC(=O)C(C)On1c(-c2ccccc2)nc2ccc([N+](=O)[O-])cc21", "note": "(stereo not given)", "inhibition": "34.2% (active)"}, {"smiles": "COc1ccc(/C=N\\NC(=O)c2cc(O)c(O)c(O)c2)cc1COc1ccc(C(=O)OCC(C)C)cc1", "inhibition": "-24.1% (inactive)"}, {"smiles": "Nc1ccc2nc3c(=O)n(CCc4ccccc4)c(=O)[nH]c3nc2c1", "inhibition": "51.2% (active)"}, {"smiles": "Nc1cc(Cl)nc(N/N=C/c2c(O)ccc3ccccc23)n1", "inhibition": "21.6% (inactive)"}, {"smiles": "CC(=O)Oc1c(I)cc(I)cc1C(=O)Nc1ccc(Cl)cc1", "inhibition": "66.8% (active)"}, {"smiles": "O=C(O)c1cc(N/N=C/c2c(O)ccc3ccccc23)ccc1Cl", "inhibition": "20.7% (inactive)"}, {"smiles": "CN1C(=O)NC(c2ccccc2[N+](=O)[O-])C2=C1CCCC2=O", "note": "(stereo not given)", "inhibition": "51.5% (active)"}, {"smiles": "Cc1cc(C)c2c(N)c(-c3nc4ccccc4[nH]3)sc2n1", "inhibition": "3.16% (inactive)"}, {"smiles": "CC(C)Nc1nnc(SCC(=O)Nc2ccc3c(c2)C(=O)c2ccccc2C3=O)s1", "inhibition": "36.4% (active)"}, {"smiles": "COCCCNc1c2c3c(cccc3[nH]c1=O)C(=O)c1ccccc1-2", "inhibition": "133% (active)"}, {"smiles": "COc1cc2[nH]c3c(N4CCN(c5ccc(Cl)cc5)CC4)ncnc3c2cc1OC", "inhibition": "74.9% (active)"}, {"smiles": "CC1=NN(c2ccccc2)C(=O)/C1=C/c1c(O)n(-c2ccc(F)cc2)[nH]c1=O", "inhibition": "52.1% (active)"}, {"smiles": "Cc1ccc(NC(=O)CS(=O)CC(=O)Nc2ccccc2-c2ccc(C)o2)cc1", "note": "(stereo not given)", "inhibition": "2.84% (inactive)"}]}]}
